# Experimental data as given in PubChem BioAssay (NCI).
# About 83,000 compounds went through this panel and 20% of them were active in at least one assay; those are over-represented in the sample as a whole.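 96-well plates, one dose, 48 hours. Percent growth reported; active if below 10.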 Unmarked numbers belong to inactive results. Active and inactive are the calls of the source.
# System: COLO 205 colon
# Assay: NCI-60 one-dose screen, 48 h (100 = growth as untreated, 0 = no growth, -100 = all killed)
# Details: 10 µM unless noted
# Procedure: Cells are grown in 96 well plates and exposed to the test compound for 48 hours. Compounds are tested at a single concentration, which is 10^-5 M for most compounds. The reported endpoint is percent growth (GI% or GIPRCNT), where numbers from 0 - 100% represent growth inhibition, and numbers from -100% - 0 represent cell death. For example, a value of 40 represents 60% growth inhibition. A value of 0 means no net growth occurred over the course of the experiment. A value of -40 indicates 40% of cells at the beginning of the experiment died by the end of the experiment. A value of -100 means all cells are dead at the end of the experiment.
# NCI-60 Human Tumor Cell Lines Screen was performed using the standard one-dose NCI protocol, which is described in more detail at https://dtp.cancer.gov/discovery_development/nci-60/default.htm.
# Compounds with GIPRCNT values below 10 were considered active. Activity score was based on GIPRCNT using the following formula: […]
# Score is 0 for GIPRCNT values of 100 or above, 50 for GIPRCNT values of 0, and 100 for GIPRCNT values of -100.
row,Structure (SMILES),growth
1,Nc1nnc2cc(F)ccc2n1,134%
2,CN(C)c1ccc(/C=C/C(=O)c2ccc(NC(N)=O)cc2)cc1,112%
3,C=CCN1CCCC1=O,95.4%
4,CCOC(=O)c1ccc(NC(=O)Nc2nccs2)cc1,-82.9% (active)
5,Clc1ccc(-c2noc(/C=C\c3ccccc3)n2)cc1,105%
6,Nc1cc(N)ncn1,104%
7,COC1OC(C(COC(C)=O)OC(C)=O)C(OC(C)=O)C(OC(C)=O)C1OC(C)=O (stereo not given),116%
8,NC(=S)N/N=C/c1ccc(OC(=O)COc2ccccc2)cn1,85.9%
9,ClCC(Cl)C1CCC(Cl)C(Cl)C1 (stereo not given),109%
10,Oc1cccnc1CN1CCCC1,103%
11,COc1cccc(N=CNc2cccc(OC)c2)c1,107%
12,CN1C(=O)NC(c2ccc(Cl)cc2)(c2ccc(Cl)cc2)C1=O,122%
13,CC(=O)Nc1ncc(S(=O)(=O)c2ccc([N+](=O)[O-])cc2)s1,106%
14,O=Cc1c(O)c2ccccc2[nH]c1=O,108%
15,Nc1cc(F)ccc1[N+](=O)[O-],116%
16,OCC(O)COc1ccc(Cl)cc1Cl (stereo not given),94%
17,Cc1c(Cl)cccc1NC(=S)NC(=O)c1ccccc1,109%
18,O=C(c1cccc(C(=O)c2ccc3c4c(cccc24)C(=O)N(c2ccccc2)C3=O)c1)c1ccc2c3c(cccc13)C(=O)N(c1ccccc1)C2=O,102%
19,CC1CCC(C)(C)c2ccccc21 (stereo not given),104%
20,C=CCC(O)C=C (stereo not given),106%

row,Structure (SMILES),growth
1,CCOc1ccc2c(c1)c(C)cc(C)[n+]2CC,65.5%
2,CCCC(=O)c1cccs1,111%
3,NC(CO)(CO)c1ccccc1,103%
4,CSCC[C@@H]1C(=O)N(C)[C@H](C(C)(C)C)N1C(=O)c1ccccc1,113%
5,CN(C)Cc1ccccn1,117%
6,CCc1ccccc1C(=O)N(CC)CC,111%
7,CC(CO)(CO)C(=O)O,109%
8,COc1cc(C(=O)O)c(O)c(C(C)(C)C)c1,107%
9,CCCc1cccc(CCC)c1NC(=O)Nc1cc(Cl)cc(Cl)c1,120%
10,CC(C)N(C(=O)c1ccccc1)C(C)C,114%
11,c1ccc(Nc2ccccn2)nc1,104%
12,CCOS(=O)(=O)c1ccc([N+](=O)[O-])cc1,109%
13,COC1=C(OC)C(=O)C(SC/C=C(\C)CCCC(C)CCCC(C)CCCC(C)C)=CC1=O (stereo not given),94.4%
14,COC1C(=O)CCC2(CO2)C1(O)C1(C)OC1CCC(C)C (stereo not given),65.9%
15,CC1CCC(C(C)(C)[N+](C)(C)C)CC1 (stereo not given),106%
16,COc1ccc2c(ccc[n+]2C)c1,111%
17,O=C(N/N=C\c1ccc(Cl)cc1Cl)c1ccncc1,118%
18,COC(=O)c1ccccc1C(=O)c1c(C)cc(C)cc1C,104%
19,O=S1(=O)c2ccccc2Oc2ccccc21,109%
20,OCCNc1ccccc1,107%
